# Assay results reported in article PMC7862700, “An all-to-all approach to the identification of sequence-specific readers for epigenetic DNA modifications on cytosine”.
# Legend:
# Assay in all cases: DAPPL (digital affinity profiling via proximity ligation, sequencing); 10 mM Tris-HCl pH 7.5, 50 mM NaCl, 1 mM DTT, 4% glycerol, room temperature, 30 min; GST-TFs on glutathione beads, 16-mer random dsDNA library, 0.1% formaldehyde crosslink after washing; high values mean tight binding
# FEV = molecular target: T1, FEV (Homo sapiens, UniProt Q99581 1-238); settings: protein: recombinant; tags: N-terminal GST; dsDNA, one strand shown
# T1 sequence: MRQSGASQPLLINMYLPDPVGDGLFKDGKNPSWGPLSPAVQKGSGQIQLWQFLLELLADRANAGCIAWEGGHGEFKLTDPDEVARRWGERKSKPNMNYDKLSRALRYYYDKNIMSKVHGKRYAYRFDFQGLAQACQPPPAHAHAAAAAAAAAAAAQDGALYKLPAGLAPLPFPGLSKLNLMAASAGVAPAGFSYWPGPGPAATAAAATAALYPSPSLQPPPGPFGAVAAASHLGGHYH
# Outline: (§1)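 The binding signal reported is, for every hexamer, its read frequency for a factor over its read frequency for the tag-only sample. Reads came from pools of yeast-expressed, GST-fused human transcription factors on glutathione beads, barcoded with DNA and mixed with that sample, which were incubated with 200 nmole of a random double-stranded 16-mer DNA library in Tris/NaCl/DTT/glycerol buffer at room temperature for 30 min. After washing, the pools were crosslinked with 0.1% formaldehyde, proximity-ligated with BsaI/T4 ligase for 1 h at 37 °C, PCR-amplified and sequenced on an Illumina NextSeq500.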
# ETV5 = ETV5 (Homo sapiens, UniProt P41161 1-510); settings: protein: recombinant; tags: N-terminal GST; dsDNA, one strand shown
# Outline: as §1
# HSF1 = HSF1 (Homo sapiens, UniProt Q00613 1-529); settings: protein: recombinant; tags: N-terminal GST; chain copies: 3; dsDNA, one strand shown
# Outline: as §1
# SPIC = molecular target: T2, SPIC (Homo sapiens, UniProt Q8N5J4 1-248); settings: protein: recombinant; tags: N-terminal GST; dsDNA, one strand shown
# T2 sequence: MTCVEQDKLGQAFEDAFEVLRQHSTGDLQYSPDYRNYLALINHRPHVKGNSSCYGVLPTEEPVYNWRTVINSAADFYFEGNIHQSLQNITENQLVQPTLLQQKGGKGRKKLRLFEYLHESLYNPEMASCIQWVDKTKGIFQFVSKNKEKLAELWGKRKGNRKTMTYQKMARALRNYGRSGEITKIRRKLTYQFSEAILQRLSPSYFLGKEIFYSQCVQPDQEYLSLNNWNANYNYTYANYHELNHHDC
# Outline: as §1
# ELF4 = ELF4 (Homo sapiens, UniProt Q99607 1-663); settings: protein: recombinant; tags: N-terminal GST; dsDNA, one strand shown
# Outline: as §1
# ELK4 = molecular target: T3, ELK4 (Homo sapiens, UniProt P28324-2 1-405); settings: protein: recombinant; tags: N-terminal GST; dsDNA, one strand shown
# T3 sequence: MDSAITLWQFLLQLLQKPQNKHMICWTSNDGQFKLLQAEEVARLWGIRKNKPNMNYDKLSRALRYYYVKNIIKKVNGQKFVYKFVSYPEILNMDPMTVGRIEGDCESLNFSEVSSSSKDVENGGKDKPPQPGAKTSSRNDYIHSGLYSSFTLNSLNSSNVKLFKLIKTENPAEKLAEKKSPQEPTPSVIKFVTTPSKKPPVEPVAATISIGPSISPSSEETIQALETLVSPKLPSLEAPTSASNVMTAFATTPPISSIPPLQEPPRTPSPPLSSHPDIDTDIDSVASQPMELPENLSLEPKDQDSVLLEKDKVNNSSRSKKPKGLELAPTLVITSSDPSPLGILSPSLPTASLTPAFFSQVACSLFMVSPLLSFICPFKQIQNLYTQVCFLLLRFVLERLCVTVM
# Outline: as §1
# ETV2 = molecular target: T4, ETV2 (Homo sapiens, UniProt O00321 1-342); settings: protein: recombinant; tags: N-terminal GST; dsDNA, one strand shown
# T4 sequence: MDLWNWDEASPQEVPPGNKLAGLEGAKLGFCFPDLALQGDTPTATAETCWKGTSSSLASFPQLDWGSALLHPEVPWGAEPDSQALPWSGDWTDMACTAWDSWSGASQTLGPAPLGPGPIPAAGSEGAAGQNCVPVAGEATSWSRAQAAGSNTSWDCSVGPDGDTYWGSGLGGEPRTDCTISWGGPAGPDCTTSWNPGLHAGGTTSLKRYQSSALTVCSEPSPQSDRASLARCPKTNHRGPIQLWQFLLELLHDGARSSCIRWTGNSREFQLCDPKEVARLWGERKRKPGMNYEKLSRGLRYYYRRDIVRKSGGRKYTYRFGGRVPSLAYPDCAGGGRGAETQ
# Outline: as §1
# ELF3 = molecular target: T5, ELF3 (Homo sapiens, UniProt P78545 1-371); settings: protein: recombinant; tags: N-terminal GST; dsDNA, one strand shown
# T5 sequence: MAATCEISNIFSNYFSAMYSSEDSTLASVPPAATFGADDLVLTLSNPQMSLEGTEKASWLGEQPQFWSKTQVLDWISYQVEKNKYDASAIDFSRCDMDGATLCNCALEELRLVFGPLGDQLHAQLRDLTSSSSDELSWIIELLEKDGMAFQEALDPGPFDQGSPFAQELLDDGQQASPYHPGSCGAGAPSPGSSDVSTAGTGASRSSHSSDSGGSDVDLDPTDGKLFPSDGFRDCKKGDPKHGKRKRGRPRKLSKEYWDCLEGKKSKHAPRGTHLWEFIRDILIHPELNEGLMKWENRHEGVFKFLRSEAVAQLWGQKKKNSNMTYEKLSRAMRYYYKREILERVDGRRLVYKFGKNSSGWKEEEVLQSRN
# Outline: as §1
# CRX = CRX (Homo sapiens, UniProt O43186 1-299); settings: protein: recombinant; tags: N-terminal GST; dsDNA, one strand shown
# Outline: as §1
# ETV1 = ETV1 (Homo sapiens, UniProt P50549 1-477); settings: protein: recombinant; tags: N-terminal GST; dsDNA, one strand shown
# Outline: as §1
# ERF = molecular target: T6, ERF (Homo sapiens, UniProt P50548 1-548); settings: protein: recombinant; tags: N-terminal GST; dsDNA, one strand shown
# T6 sequence: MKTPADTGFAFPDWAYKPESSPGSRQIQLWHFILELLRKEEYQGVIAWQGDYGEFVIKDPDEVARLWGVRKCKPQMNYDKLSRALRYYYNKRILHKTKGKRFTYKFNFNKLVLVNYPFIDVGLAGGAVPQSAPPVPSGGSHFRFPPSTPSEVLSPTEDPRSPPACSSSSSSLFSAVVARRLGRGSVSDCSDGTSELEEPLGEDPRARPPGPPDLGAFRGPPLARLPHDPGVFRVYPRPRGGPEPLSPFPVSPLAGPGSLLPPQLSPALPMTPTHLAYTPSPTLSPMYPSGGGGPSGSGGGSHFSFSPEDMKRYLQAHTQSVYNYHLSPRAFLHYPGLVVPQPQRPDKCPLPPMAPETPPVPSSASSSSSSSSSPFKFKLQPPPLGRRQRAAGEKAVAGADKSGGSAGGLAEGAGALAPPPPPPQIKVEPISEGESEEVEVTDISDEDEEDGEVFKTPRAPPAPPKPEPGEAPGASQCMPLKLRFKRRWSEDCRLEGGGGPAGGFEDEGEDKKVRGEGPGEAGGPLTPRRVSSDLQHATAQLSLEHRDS
# Outline: as §1
# ETV3L = molecular target: T7, ETV3L (Homo sapiens, UniProt Q6ZN32 1-361); settings: protein: recombinant; tags: N-terminal GST; dsDNA, one strand shown
# T7 sequence: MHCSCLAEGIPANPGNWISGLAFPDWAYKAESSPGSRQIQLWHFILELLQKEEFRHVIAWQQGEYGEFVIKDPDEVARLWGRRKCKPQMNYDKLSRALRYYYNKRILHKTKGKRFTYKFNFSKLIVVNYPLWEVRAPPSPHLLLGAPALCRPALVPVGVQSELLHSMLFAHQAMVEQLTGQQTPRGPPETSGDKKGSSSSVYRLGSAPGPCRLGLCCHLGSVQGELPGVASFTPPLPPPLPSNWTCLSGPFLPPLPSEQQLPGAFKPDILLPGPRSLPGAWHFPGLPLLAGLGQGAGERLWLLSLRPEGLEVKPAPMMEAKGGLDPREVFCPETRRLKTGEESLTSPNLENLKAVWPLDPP
# Outline: as §1
# ETS2 = molecular target: T8, ETS2 (Homo sapiens, UniProt P15036 1-469); settings: protein: recombinant; tags: N-terminal GST; dsDNA, one strand shown
# T8 sequence: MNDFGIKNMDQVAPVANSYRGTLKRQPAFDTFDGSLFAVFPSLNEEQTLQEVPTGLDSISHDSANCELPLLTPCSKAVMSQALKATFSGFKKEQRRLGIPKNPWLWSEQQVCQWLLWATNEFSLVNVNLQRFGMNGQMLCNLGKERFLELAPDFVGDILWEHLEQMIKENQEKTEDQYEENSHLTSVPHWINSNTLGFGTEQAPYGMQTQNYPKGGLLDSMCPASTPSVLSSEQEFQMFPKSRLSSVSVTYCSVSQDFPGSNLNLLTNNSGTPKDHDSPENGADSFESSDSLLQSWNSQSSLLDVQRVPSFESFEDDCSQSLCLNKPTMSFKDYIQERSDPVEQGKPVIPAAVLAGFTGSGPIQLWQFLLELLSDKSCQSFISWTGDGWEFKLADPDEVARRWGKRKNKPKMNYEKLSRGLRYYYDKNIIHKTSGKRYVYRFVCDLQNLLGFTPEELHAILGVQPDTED
# Outline: as §1
# SPDEF = molecular target: T9, SPDEF (Homo sapiens, UniProt O95238 1-335); settings: protein: recombinant; tags: N-terminal GST; dsDNA, one strand shown
# T9 sequence: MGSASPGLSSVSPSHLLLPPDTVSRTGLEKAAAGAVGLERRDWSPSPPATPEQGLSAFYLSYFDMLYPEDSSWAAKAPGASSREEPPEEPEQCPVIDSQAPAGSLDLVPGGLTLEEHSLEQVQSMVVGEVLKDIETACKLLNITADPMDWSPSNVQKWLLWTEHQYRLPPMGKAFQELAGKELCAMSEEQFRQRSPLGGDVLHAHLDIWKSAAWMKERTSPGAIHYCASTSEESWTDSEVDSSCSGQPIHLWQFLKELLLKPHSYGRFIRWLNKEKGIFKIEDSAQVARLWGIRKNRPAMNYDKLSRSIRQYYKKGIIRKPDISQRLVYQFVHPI
# Outline: as §1
# ETV7 = molecular target: T10, ETV7 (Homo sapiens, UniProt Q9Y603 1-341); settings: protein: recombinant; tags: N-terminal GST; dsDNA, one strand shown
# T10 sequence: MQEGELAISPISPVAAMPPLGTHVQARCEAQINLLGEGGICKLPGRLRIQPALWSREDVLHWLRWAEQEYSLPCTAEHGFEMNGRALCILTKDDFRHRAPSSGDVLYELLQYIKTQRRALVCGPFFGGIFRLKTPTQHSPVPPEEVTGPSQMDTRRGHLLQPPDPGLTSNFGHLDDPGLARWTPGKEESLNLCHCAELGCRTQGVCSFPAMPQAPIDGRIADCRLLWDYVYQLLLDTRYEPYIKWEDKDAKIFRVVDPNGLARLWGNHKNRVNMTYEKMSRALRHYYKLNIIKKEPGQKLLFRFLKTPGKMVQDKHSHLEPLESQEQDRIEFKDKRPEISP
# Outline: as §1
# ELF5 = molecular target: T11, ELF5 (Homo sapiens, UniProt Q9UKW6-2 1-255); settings: protein: recombinant; tags: N-terminal GST; dsDNA, one strand shown
# T11 sequence: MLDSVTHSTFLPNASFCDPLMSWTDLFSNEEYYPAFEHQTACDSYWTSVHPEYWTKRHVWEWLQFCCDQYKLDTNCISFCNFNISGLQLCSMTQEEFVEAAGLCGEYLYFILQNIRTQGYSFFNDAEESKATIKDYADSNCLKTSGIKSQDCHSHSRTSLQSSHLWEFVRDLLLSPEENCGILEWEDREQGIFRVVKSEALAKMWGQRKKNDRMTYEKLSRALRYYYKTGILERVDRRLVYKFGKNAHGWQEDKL
# Outline: as §1
# ETV3 = molecular target: T12, ETV3 (Homo sapiens, UniProt P41162-2 1-143); settings: protein: recombinant; tags: N-terminal GST; dsDNA, one strand shown
# T12 sequence: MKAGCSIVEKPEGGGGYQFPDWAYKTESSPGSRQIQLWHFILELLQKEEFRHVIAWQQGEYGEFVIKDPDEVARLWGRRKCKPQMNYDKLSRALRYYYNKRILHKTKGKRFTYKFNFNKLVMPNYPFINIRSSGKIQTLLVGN
# Outline: as §1
# ETV6 = ETV6 (Homo sapiens, UniProt P41212 1-452); settings: protein: recombinant; tags: N-terminal GST; dsDNA, one strand shown
# Outline: as §1
# ETV5, sequence (P41161 whole entry): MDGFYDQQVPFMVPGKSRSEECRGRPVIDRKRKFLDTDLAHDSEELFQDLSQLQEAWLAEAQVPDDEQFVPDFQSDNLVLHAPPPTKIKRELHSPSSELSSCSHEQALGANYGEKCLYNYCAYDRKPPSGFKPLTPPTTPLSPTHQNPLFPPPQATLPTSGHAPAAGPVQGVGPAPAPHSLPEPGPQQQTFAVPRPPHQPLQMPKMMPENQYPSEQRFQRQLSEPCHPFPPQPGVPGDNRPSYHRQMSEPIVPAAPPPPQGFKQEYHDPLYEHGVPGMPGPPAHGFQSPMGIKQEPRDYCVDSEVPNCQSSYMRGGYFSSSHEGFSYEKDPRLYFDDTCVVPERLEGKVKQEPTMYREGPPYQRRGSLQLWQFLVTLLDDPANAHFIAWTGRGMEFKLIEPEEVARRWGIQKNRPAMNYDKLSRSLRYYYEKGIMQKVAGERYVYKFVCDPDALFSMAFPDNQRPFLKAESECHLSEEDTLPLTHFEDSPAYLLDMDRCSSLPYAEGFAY
# ETV6, sequence (P41212 whole entry): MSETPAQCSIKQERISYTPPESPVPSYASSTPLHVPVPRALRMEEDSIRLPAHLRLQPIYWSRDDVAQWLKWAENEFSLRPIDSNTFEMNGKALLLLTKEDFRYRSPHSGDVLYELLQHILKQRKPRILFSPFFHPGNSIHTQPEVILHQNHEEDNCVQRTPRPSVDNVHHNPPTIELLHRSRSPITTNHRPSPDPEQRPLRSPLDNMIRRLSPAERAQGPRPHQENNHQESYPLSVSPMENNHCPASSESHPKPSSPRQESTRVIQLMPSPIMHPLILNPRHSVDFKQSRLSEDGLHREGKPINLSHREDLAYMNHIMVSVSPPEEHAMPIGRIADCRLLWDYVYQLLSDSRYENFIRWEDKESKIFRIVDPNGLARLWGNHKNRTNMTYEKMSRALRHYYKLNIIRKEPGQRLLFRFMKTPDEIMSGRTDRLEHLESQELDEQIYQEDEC
# CRX, sequence (O43186 whole entry): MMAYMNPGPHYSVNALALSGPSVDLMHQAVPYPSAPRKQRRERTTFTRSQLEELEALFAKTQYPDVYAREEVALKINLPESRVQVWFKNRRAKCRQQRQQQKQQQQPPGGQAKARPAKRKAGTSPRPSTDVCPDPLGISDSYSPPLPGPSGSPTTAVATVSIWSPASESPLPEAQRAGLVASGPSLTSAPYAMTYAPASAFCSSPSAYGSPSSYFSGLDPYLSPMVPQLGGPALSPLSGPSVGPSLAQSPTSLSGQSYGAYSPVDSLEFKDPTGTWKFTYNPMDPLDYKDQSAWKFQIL
# ELF4, sequence (Q99607 whole entry): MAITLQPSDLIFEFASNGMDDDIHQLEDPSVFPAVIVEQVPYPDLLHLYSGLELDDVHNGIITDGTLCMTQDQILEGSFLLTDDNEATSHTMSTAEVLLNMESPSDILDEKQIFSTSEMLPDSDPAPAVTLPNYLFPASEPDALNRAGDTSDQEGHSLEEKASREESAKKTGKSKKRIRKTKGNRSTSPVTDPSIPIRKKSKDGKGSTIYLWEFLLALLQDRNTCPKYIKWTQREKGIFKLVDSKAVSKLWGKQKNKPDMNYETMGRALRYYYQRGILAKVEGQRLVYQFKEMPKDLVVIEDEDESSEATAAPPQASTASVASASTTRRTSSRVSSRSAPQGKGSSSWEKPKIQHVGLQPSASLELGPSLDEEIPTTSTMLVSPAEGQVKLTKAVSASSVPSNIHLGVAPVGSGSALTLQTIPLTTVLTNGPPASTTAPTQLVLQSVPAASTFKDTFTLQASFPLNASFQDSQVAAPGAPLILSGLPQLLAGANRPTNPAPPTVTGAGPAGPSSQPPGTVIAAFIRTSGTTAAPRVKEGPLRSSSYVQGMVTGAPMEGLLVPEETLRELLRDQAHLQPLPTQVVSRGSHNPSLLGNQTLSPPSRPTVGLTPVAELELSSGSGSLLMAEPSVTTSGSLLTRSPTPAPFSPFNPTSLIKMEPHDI
# ETV1, sequence (P50549 whole entry): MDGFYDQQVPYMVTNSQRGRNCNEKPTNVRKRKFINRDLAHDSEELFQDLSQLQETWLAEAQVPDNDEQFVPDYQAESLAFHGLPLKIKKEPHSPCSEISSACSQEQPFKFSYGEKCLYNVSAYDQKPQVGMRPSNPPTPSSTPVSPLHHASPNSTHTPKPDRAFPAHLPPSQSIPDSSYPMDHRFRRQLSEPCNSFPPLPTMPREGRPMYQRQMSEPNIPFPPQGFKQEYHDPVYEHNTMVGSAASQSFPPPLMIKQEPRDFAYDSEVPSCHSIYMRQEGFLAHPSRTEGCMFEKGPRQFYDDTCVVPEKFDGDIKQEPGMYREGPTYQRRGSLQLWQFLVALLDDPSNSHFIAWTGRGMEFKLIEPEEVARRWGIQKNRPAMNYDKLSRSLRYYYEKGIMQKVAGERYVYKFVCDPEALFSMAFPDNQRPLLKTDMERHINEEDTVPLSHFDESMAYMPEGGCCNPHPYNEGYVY
# HSF1, sequence (Q00613 whole entry): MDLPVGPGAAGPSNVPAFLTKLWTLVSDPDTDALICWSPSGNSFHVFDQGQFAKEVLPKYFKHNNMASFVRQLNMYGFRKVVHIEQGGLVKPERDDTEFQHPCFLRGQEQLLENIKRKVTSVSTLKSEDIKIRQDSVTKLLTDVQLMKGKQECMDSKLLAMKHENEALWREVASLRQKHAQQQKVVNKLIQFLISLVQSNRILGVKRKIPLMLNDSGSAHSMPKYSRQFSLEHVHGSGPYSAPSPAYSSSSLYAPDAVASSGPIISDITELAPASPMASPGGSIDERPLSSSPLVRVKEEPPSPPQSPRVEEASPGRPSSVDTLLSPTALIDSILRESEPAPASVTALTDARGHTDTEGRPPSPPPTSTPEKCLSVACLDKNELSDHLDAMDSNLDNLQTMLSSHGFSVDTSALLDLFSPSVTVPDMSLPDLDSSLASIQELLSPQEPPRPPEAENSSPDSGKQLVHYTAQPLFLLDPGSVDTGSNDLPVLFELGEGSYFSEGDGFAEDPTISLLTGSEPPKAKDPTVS
sequence,measurement,setting,value
GCCTTC,binding signal,FEV,"1.57 fold enrichment (6-mer frequency, TF over GST control)"
same,binding signal,ETV5,"1.56 fold enrichment (6-mer frequency, TF over GST control)"
same,binding signal,HSF1,"1.49 fold enrichment (6-mer frequency, TF over GST control)"
same,binding signal,SPIC,"1.71 fold enrichment (6-mer frequency, TF over GST control)"
same,binding signal,ELF4,"1.6 fold enrichment (6-mer frequency, TF over GST control)"
same,binding signal,ELK4,"1.64 fold enrichment (6-mer frequency, TF over GST control)"
same,binding signal,ETV2,"1.63 fold enrichment (6-mer frequency, TF over GST control)"
same,binding signal,ELF3,"1.41 fold enrichment (6-mer frequency, TF over GST control)"
same,binding signal,CRX,"1.2 fold enrichment (6-mer frequency, TF over GST control)"
same,binding signal,ETV1,"1.66 fold enrichment (6-mer frequency, TF over GST control)"
same,binding signal,ERF,"1.47 fold enrichment (6-mer frequency, TF over GST control)"
same,binding signal,ETV3L,"1.45 fold enrichment (6-mer frequency, TF over GST control)"
same,binding signal,ETS2,"1.44 fold enrichment (6-mer frequency, TF over GST control)"
same,binding signal,SPDEF,"1.47 fold enrichment (6-mer frequency, TF over GST control)"
same,binding signal,ETV7,"1.47 fold enrichment (6-mer frequency, TF over GST control)"
same,binding signal,ELF5,"1.67 fold enrichment (6-mer frequency, TF over GST control)"
same,binding signal,ETV3,"1.63 fold enrichment (6-mer frequency, TF over GST control)"
same,binding signal,ETV6,"1.47 fold enrichment (6-mer frequency, TF over GST control)"
